Data on 30 molecules can be found in PubChem BioAssay (EPA / NIEHS).

The source made the active and inactive calls. Rule for the calls: active = hit-call score of the fitted dose curve at least 0.9, where 1 is the maximum; inactive = score below 0.9.

Aryl hydrocarbon receptor (Homo sapiens), sequence (P35869 whole entry, looked up): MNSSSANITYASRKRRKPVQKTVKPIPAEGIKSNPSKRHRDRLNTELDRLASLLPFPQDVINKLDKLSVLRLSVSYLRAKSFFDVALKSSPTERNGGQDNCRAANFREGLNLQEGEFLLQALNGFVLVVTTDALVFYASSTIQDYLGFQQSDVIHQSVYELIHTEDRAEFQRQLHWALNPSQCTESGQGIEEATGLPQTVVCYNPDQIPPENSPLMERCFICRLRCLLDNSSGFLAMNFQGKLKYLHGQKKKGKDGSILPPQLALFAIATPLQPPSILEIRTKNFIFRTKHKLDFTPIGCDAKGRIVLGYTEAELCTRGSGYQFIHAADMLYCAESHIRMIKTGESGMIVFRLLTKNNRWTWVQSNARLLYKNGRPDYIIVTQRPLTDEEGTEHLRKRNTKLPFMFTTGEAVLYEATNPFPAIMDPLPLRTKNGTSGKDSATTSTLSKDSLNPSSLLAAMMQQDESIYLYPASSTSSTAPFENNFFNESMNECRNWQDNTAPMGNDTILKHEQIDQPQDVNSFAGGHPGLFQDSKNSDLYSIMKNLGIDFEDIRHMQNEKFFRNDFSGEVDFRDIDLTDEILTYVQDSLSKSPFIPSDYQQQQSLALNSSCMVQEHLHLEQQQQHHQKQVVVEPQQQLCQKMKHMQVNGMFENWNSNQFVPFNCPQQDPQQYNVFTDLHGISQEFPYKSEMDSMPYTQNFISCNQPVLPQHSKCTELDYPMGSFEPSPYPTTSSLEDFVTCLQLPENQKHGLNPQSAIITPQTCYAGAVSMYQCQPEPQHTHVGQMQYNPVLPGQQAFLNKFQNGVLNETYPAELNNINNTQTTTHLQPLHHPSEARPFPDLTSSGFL

Test system in the first test: not listed separately
Kind of test: ATG_DR4_LXR_CIS: Attagene CIS-FACTORIAL HepG2 Assay for human Liver X Receptor (LXR), DR4 submotif (AID 2282929). The following applies: HepG2 Attagene DR4 cis-reporter, mRNA transcription; actives raise or lower the signal. In short, it runs like this: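 After transient transfection with multiplexed cis-promoter reporter units, HepG2 cells received test chemicals for 24 h. Reporter mRNA induction, detected by fluorescence after RT-PCR and capillary electrophoresis, was scored relative to DMSO.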
In the case of `O=C(N[C@@H](Cc1ccccc1)[C@@H](O)C(=O)N1C[C@@H](O)[C@@H](O)C1)c1cc2cc(Cl)ccc2[nH]1`, the AC50 (commonly the concentration giving half of the maximal activity seen) is 60.5 µM (active).
As to `CCCCCCCCCCCCCCCC`, the result was inactive.
In the case of `Cc1ccc(C)c(C)c1`, the result was inactive.
For the molecule `C=CCOC(=O)c1ccccc1C(=O)OCC=C`, the half-maximal activity concentration (AC50) is 26.2 µM (active).
Consider `CCCCCCCCCCC`, for which the molecule was classed as inactive.
Take `COc1cc(-c2nc(NC(=O)c3cc4cc(C)cc(C)c4n3CC(=O)O)sc2CCC2CCCCC2)c(OC)cc1Cl`: the result was inactive.
For `Cc1cc(NC(=O)C(=O)O)cc(C)c1Oc1ccc(O)c2c1CCC2`, the AC50 is 156 µM (active).
With `O=C(OCCCCCOC(=O)c1ccccc1)c1ccccc1`, the call was inactive.
Take `COC(=O)c1ccc(O)cc1`: the result was inactive.
For `CCCCCCCC=O`, the call was inactive.
`CCCCC(CC)COC(=O)CC(C(=O)OCC(CC)CCCC)S(=O)(=O)O` (stereo not given): the result was inactive.
Regarding `C[Si]1(C)O[Si](C)(C)O[Si](C)(C)O[Si](C)(C)O1`, the AC50 is 49.6 µM (active).
On to `C=CCc1ccc(O)c(OC)c1`, for which the molecule was classed as inactive.
On to `NS(=O)(=O)c1cc2c(cc1Cl)NCNS2(=O)=O`, for which the molecule was called inactive.
With `COc1cc(/C=C/C(=O)CC(=O)/C=C/c2ccc(O)c(OC)c2)ccc1O`, the AC50 was 58.3 µM (active).
As for `CCOC(=O)CCC(=O)OCC`, the molecule was called inactive.
Take `CC(CO)OC(C)CO` (stereo not given) (tested in a mixture with another compound): the outcome was inactive.
Take `O=C(O)CCCCC(=O)O`: the call was inactive.
Same read-out and setting: with `Cc1cc(=O)[nH]c(=S)[nH]1` the entry was “inactive”; with `Cc1nc(-c2ccc3c(c2)CCN(CCC2CCC(NC(=O)/C=C/c4ccc(F)cc4)CC2)CC3)no1` (stereo not given), “inactive”.
As to `Oc1ccc2c(c1)OC[C@@H](N1CCC(O)(c3ccc(F)cc3)CC1)[C@H]2O`, the molecule was classed as inactive.
With `NCC1(Cc2noc(=O)[nH]2)CCCCC1`, the molecule was called inactive.
For `NCCO`, the result was inactive.
Regarding `CC1=C(/C=C/C(C)=C/C=C/C(C)=C/CO)C(C)(C)CCC1`, the AC50 was 65.6 µM (active).
Regarding `Cc1cccc([N+](=O)[O-])c1C`, the outcome was inactive.
`CCCCCCCCCCCCCO`: the outcome was inactive.
On to `Cc1ccc(C(C)C)c(O)c1`, for which the call was inactive.
For the molecule `Nc1ccc(S(=O)(=O)c2ccc(N)cc2)cc1`, the call was inactive.
On to `Nc1nc(N)c2nc(CNc3ccc(C(=O)N[C@@H](CCC(=O)O)C(=O)O)cc3)cnc2n1`, for which the molecule was called inactive.
`CCCCc1ccc2c(n1)[C@@H](c1ccc(OC)cc1C[C@H](C)C(=O)O)[C@H](C(=O)O)[C@H]2c1ccc2c(c1)OCO2`: the result was inactive.

The target of a further test is Aryl hydrocarbon receptor (Homo sapiens) (UniProt P35869). Kind of test: ATG_Ahr_CIS: Attagene CIS-FACTORIAL HepG2 Assay for human Aryl Hydrocarbon Receptor (Ahr) (AID 2282930). The following applies: HepG2 AhR cis-factorial reporter transcription; actives raise or lower the signal. In short, it runs like this:
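HepG2 cells transiently transfected with cis-element-driven multiplexed reporter transcription units; endogenous transcription factor activity measured as reporter mRNA 24 h after dosing. RT-PCR, 6-FAM labelling, HpaI digestion, capillary electrophoresis; bidirectional fitting versus DMSO baseline.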
Consider `O=C(N[C@@H](Cc1ccccc1)[C@@H](O)C(=O)N1C[C@@H](O)[C@@H](O)C1)c1cc2cc(Cl)ccc2[nH]1`, for which the molecule was called inactive.
On the same count and under the same terms, the result for `CCCCCCCCCCCCCCCC` reads “inactive”; that for `Cc1ccc(C)c(C)c1`, “inactive”.
For the molecule `C=CCOC(=O)c1ccccc1C(=O)OCC=C`, the result was inactive.
As for `CCCCCCCCCCC`, the result was inactive.
For `COc1cc(-c2nc(NC(=O)c3cc4cc(C)cc(C)c4n3CC(=O)O)sc2CCC2CCCCC2)c(OC)cc1Cl`, the AC50 is 10.4 µM (active).
Regarding `Cc1cc(NC(=O)C(=O)O)cc(C)c1Oc1ccc(O)c2c1CCC2`, the molecule was called inactive.
Still for that read-out and setting: the result for `O=C(OCCCCCOC(=O)c1ccccc1)c1ccccc1` reads “inactive”; that for `COC(=O)c1ccc(O)cc1`, “inactive”; that for `CCCCCCCC=O`, “inactive”.
Regarding `CCCCC(CC)COC(=O)CC(C(=O)OCC(CC)CCCC)S(=O)(=O)O` (stereo not given), the result was inactive.
For `C[Si]1(C)O[Si](C)(C)O[Si](C)(C)O[Si](C)(C)O1`, the result was inactive.
For the molecule `C=CCc1ccc(O)c(OC)c1`, the molecule was classed as inactive.
The same measure, in the same setting: the result for `NS(=O)(=O)c1cc2c(cc1Cl)NCNS2(=O)=O` reads “inactive”.
As for `COc1cc(/C=C/C(=O)CC(=O)/C=C/c2ccc(O)c(OC)c2)ccc1O`, the AC50 was 55.2 µM (active).
In the case of `CCOC(=O)CCC(=O)OCC`, the AC50 is 75.7 µM (active).
In the case of `CC(CO)OC(C)CO` (stereo not given) (tested in a mixture with another compound), the molecule was called inactive.
As for `O=C(O)CCCCC(=O)O`, the AC50 is 72.5 µM (active).
Take `Cc1cc(=O)[nH]c(=S)[nH]1`: the molecule was classed as inactive.
Consider `Cc1nc(-c2ccc3c(c2)CCN(CCC2CCC(NC(=O)/C=C/c4ccc(F)cc4)CC2)CC3)no1` (stereo not given), for which the call was inactive.
`Oc1ccc2c(c1)OC[C@@H](N1CCC(O)(c3ccc(F)cc3)CC1)[C@H]2O`: the AC50 is 50 µM (active).
Take `NCC1(Cc2noc(=O)[nH]2)CCCCC1`: the result was inactive.
Consider `NCCO`, for which the molecule was called inactive.
With `CC1=C(/C=C/C(C)=C/C=C/C(C)=C/CO)C(C)(C)CCC1`, the AC50 is 104 µM (active).
`Cc1cccc([N+](=O)[O-])c1C`: the result was inactive.
Turning to `CCCCCCCCCCCCCO`, the result was inactive.
On the same count and under the same terms, the result for `Cc1ccc(C(C)C)c(O)c1` reads “inactive”; that for `Nc1ccc(S(=O)(=O)c2ccc(N)cc2)cc1`, “inactive”; that for `Nc1nc(N)c2nc(CNc3ccc(C(=O)N[C@@H](CCC(=O)O)C(=O)O)cc3)cnc2n1`, “inactive”.
Consider `CCCCc1ccc2c(n1)[C@@H](c1ccc(OC)cc1C[C@H](C)C(=O)O)[C@H](C(=O)O)[C@H]2c1ccc2c(c1)OCO2`, for which the molecule was classed as inactive.

Test system in another test: not listed separately
Kind of test: ATG_AP_1_CIS: Attagene CIS-FACTORIAL HepG2 Assay for human Activator Protein 1 (AP-1) (AID 2282931). The following applies: HepG2 Attagene cis-factorial AP-1 reporter mRNA; actives raise or lower the signal. Put shortly: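 After 24 h incubation with test chemical, RNA from transfected HepG2 cells was reverse-transcribed, amplified, fluorescently labelled and digested before capillary electrophoresis. Reporters were driven by cis-regulatory promoters; activity fitted bidirectionally versus DMSO.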
As for `O=C(N[C@@H](Cc1ccccc1)[C@@H](O)C(=O)N1C[C@@H](O)[C@@H](O)C1)c1cc2cc(Cl)ccc2[nH]1`, the AC50 is 159 µM (active).
With `CCCCCCCCCCCCCCCC`, the call was inactive.
Consider `Cc1ccc(C)c(C)c1`, for which the call was inactive.
Turning to `C=CCOC(=O)c1ccccc1C(=O)OCC=C`, the AC50 is 25.8 µM (active).
For the molecule `CCCCCCCCCCC`, the molecule was classed as inactive.
On to `COc1cc(-c2nc(NC(=O)c3cc4cc(C)cc(C)c4n3CC(=O)O)sc2CCC2CCCCC2)c(OC)cc1Cl`, for which the AC50 was 3.59 µM (active).
In the case of `Cc1cc(NC(=O)C(=O)O)cc(C)c1Oc1ccc(O)c2c1CCC2`, the outcome was inactive.
Turning to `O=C(OCCCCCOC(=O)c1ccccc1)c1ccccc1`, the molecule was classed as inactive.
Take `COC(=O)c1ccc(O)cc1`: the call was inactive.
For the molecule `CCCCCCCC=O`, the molecule was called inactive.
In the case of `CCCCC(CC)COC(=O)CC(C(=O)OCC(CC)CCCC)S(=O)(=O)O` (stereo not given), the call was inactive.
Regarding `C[Si]1(C)O[Si](C)(C)O[Si](C)(C)O[Si](C)(C)O1`, the call was inactive.
For `C=CCc1ccc(O)c(OC)c1`, the outcome was inactive.
Regarding `NS(=O)(=O)c1cc2c(cc1Cl)NCNS2(=O)=O`, the molecule was classed as inactive.
In the case of `COc1cc(/C=C/C(=O)CC(=O)/C=C/c2ccc(O)c(OC)c2)ccc1O`, the AC50 is 54.7 µM (active).
As for `CCOC(=O)CCC(=O)OCC`, the outcome was inactive.
On to `CC(CO)OC(C)CO` (stereo not given) (tested in a mixture with another compound), for which the molecule was classed as inactive.
As for `O=C(O)CCCCC(=O)O`, the result was inactive.
As to `Cc1cc(=O)[nH]c(=S)[nH]1`, the outcome was inactive.
For the molecule `Cc1nc(-c2ccc3c(c2)CCN(CCC2CCC(NC(=O)/C=C/c4ccc(F)cc4)CC2)CC3)no1` (stereo not given), the outcome was inactive.
As for `Oc1ccc2c(c1)OC[C@@H](N1CCC(O)(c3ccc(F)cc3)CC1)[C@H]2O`, the outcome was inactive.
Take `NCC1(Cc2noc(=O)[nH]2)CCCCC1`: the molecule was called inactive.
With `NCCO`, the result was inactive.
On to `CC1=C(/C=C/C(C)=C/C=C/C(C)=C/CO)C(C)(C)CCC1`, for which the AC50 was 168 µM (active).
As for `Cc1cccc([N+](=O)[O-])c1C`, the molecule was classed as inactive.
In the case of `CCCCCCCCCCCCCO`, the concentration at half-maximal activity (AC50) is 34.3 µM (active).
Take `Cc1ccc(C(C)C)c(O)c1`: the result was inactive.
Consider `Nc1ccc(S(=O)(=O)c2ccc(N)cc2)cc1`, for which the outcome was inactive.
In the case of `Nc1nc(N)c2nc(CNc3ccc(C(=O)N[C@@H](CCC(=O)O)C(=O)O)cc3)cnc2n1`, the AC50 was 0.00864 µM (active).
Regarding `CCCCc1ccc2c(n1)[C@@H](c1ccc(OC)cc1C[C@H](C)C(=O)O)[C@H](C(=O)O)[C@H]2c1ccc2c(c1)OCO2`, the molecule was classed as inactive.
